According to ChEMBL document CHEMBL3988442, “University of Dundee, Small-Polar-MMV Screening Library” (2021):
For some of these results: Measured potencies and affinities stand elsewhere.

Legend:
Design in all cases: scale not given: direction of the effect not stated beside the values
[1] = molecular target: Protein translocase subunit SecA (Escherichia coli (strain K12)) (UniProt P10408); assay: Assay to Identify E. coli SecA ATPase Inhibitors; format: functional; conditions: 30 µM
[2] = molecular target: T1, Ubiquitin-activating enzyme e1, putative (Leishmania donovani (strain BPK282A1)) (UniProt E9BSI1); assay: Leishmania donovani Ubiquitin Activating Enzyme (LdE1); format: functional; conditions: 30 µM
T1 sequence (whole entry): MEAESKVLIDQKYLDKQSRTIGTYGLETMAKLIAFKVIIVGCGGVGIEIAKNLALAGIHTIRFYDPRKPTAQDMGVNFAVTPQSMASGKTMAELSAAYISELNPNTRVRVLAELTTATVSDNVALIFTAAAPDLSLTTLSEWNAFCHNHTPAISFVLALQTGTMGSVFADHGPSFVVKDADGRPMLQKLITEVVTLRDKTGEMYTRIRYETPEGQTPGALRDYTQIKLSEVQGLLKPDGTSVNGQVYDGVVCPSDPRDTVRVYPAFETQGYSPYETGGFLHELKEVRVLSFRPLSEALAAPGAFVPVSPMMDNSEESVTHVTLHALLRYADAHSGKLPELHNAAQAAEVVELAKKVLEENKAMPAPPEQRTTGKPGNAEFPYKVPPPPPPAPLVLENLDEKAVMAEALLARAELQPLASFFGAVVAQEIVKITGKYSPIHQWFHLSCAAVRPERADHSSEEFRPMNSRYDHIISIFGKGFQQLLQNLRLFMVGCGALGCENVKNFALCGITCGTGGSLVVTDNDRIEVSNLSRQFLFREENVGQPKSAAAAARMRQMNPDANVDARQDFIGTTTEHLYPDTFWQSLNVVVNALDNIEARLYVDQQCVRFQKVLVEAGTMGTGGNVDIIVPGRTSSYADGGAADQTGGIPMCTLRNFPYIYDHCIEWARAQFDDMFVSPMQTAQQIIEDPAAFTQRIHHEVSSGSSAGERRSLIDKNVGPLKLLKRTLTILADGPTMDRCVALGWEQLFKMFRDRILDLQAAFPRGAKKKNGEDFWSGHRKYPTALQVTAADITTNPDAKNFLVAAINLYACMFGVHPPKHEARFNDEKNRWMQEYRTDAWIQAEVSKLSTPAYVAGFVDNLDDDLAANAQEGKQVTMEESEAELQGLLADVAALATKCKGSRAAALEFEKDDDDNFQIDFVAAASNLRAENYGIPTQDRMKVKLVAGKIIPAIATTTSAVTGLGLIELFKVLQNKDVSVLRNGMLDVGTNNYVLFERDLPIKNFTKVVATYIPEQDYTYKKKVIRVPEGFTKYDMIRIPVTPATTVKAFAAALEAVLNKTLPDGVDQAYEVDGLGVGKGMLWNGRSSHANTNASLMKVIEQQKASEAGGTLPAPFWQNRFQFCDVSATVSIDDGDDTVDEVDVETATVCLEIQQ

[3] = molecular target: Sialic acid-binding Ig-like lectin 9 (Homo sapiens) (UniProt Q9Y336); assay: Hs-Siglec9 ALPHAscreen SOP 20170721; conditions: 10 µM
Sequence of Sialic acid-binding Ig-like lectin 9 (Homo sapiens) (Q9Y336 whole entry): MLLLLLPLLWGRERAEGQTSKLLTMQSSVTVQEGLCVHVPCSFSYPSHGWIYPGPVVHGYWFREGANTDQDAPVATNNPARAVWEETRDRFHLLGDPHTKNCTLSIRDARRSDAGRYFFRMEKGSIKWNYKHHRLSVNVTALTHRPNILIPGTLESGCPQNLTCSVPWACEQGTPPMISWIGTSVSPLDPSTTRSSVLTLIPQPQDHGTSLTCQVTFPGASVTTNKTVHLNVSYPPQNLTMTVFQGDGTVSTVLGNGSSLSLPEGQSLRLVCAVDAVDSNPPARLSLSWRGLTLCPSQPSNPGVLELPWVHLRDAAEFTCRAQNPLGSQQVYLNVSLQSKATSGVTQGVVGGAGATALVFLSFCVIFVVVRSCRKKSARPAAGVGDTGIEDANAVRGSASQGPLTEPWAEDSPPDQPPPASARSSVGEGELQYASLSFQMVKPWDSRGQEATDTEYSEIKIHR

Trypanosoma cruzi = assay: Trypanosoma cruzi phosphomannomutase and mannose-1-phosphate guanylyltransferase assay; format: functional; conditions: 10 µM
[4] = molecular target: T2, Arginase-2, mitochondrial (Homo sapiens) (UniProt P78540); assay: in vitro enzyme assay to detect the production of urea directly proportional to the activity of Arginase II; format: functional; conditions: 33.3 µM; note: in the data most compounds retested in dose-response had high values
T2 sequence (whole entry): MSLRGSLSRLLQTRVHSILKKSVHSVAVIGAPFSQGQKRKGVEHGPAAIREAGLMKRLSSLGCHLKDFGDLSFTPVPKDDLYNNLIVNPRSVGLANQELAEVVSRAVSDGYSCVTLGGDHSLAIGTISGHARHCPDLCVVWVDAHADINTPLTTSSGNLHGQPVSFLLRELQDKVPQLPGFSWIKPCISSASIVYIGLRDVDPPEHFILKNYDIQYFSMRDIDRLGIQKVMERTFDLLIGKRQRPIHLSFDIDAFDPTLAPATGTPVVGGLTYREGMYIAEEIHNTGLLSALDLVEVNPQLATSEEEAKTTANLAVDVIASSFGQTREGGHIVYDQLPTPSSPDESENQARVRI

[5] = molecular target: T3, Proteasome subunit beta (Trypanosoma cruzi) (UniProt O96673); assay: Trypanosoma cruzi proteasome chymotrypsin-like activity (TcProtChymo) assay.; note: in the data most compounds retested in dose-response had high values; format: functional; conditions: 9.37 µM
T3 sequence (whole entry): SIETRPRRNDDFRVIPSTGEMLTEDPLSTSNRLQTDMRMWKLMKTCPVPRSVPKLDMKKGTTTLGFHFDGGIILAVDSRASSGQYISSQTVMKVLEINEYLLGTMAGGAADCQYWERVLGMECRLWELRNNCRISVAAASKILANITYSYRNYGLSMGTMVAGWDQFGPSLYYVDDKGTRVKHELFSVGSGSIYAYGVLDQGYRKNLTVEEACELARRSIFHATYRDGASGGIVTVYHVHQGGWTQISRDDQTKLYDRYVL

Homo sapiens = organism: Homo sapiens; assay: To identify inhibition of the IFN signalling (Jak-Stat) pathway via expression of an eGFP reporter gene under the control of an IFN-stimulated response element (ISRE) containing MxA promoter.; format: functional; conditions: 30 µM
[6] = molecular target: T4, Tyrosyl-tRNA synthetase, putative (Trypanosoma cruzi (strain CL Brener)) (UniProt Q4DSP6); assay: Trypanosoma cruzi tyrosyl tRNA synthetase (TcYRS) _High Tyrosine SOP; format: functional; conditions: 30 µM; note: in the data most compounds retested in dose-response had high values
T4 sequence (whole entry): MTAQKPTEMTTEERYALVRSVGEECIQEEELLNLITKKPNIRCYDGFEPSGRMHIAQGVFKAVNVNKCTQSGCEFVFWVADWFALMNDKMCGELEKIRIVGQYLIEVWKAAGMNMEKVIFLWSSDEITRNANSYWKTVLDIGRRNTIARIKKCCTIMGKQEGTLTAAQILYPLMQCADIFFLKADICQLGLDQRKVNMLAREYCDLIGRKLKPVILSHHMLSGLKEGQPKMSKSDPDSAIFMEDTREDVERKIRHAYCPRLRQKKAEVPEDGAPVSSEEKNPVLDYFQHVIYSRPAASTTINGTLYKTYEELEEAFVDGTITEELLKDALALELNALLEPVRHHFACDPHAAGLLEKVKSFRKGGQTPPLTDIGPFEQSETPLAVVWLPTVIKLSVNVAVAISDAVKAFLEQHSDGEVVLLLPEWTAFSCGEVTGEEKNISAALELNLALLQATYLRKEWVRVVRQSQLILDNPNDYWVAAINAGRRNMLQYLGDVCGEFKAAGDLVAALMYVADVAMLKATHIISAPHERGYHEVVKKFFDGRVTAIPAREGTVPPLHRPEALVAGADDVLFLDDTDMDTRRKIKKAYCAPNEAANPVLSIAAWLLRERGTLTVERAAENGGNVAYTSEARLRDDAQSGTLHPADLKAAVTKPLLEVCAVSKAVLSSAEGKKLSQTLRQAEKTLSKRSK

[7] = molecular target: T4, Tyrosyl-tRNA synthetase, putative (Trypanosoma cruzi (strain CL Brener)); assay: Trypanosoma cruzi tyrosyl tRNA synthetase (TcYRS) SOP; format: functional; conditions: 30 µM
[8] = molecular target: Chromo domain-containing protein 1 (Saccharomyces cerevisiae (strain ATCC 204508 / S288c) (Baker's yeast)) (UniProt P32657); assay: ScCHD-1 Enzyme Inhibition Assay; format: functional; conditions: 30 µM; note: in the data most compounds retested in dose-response had high values
Sequence of Chromo domain-containing protein 1 (Saccharomyces cerevisiae (strain ATCC 204508 / S288c) (Baker's yeast)) (P32657 whole entry, the tested form may be a part): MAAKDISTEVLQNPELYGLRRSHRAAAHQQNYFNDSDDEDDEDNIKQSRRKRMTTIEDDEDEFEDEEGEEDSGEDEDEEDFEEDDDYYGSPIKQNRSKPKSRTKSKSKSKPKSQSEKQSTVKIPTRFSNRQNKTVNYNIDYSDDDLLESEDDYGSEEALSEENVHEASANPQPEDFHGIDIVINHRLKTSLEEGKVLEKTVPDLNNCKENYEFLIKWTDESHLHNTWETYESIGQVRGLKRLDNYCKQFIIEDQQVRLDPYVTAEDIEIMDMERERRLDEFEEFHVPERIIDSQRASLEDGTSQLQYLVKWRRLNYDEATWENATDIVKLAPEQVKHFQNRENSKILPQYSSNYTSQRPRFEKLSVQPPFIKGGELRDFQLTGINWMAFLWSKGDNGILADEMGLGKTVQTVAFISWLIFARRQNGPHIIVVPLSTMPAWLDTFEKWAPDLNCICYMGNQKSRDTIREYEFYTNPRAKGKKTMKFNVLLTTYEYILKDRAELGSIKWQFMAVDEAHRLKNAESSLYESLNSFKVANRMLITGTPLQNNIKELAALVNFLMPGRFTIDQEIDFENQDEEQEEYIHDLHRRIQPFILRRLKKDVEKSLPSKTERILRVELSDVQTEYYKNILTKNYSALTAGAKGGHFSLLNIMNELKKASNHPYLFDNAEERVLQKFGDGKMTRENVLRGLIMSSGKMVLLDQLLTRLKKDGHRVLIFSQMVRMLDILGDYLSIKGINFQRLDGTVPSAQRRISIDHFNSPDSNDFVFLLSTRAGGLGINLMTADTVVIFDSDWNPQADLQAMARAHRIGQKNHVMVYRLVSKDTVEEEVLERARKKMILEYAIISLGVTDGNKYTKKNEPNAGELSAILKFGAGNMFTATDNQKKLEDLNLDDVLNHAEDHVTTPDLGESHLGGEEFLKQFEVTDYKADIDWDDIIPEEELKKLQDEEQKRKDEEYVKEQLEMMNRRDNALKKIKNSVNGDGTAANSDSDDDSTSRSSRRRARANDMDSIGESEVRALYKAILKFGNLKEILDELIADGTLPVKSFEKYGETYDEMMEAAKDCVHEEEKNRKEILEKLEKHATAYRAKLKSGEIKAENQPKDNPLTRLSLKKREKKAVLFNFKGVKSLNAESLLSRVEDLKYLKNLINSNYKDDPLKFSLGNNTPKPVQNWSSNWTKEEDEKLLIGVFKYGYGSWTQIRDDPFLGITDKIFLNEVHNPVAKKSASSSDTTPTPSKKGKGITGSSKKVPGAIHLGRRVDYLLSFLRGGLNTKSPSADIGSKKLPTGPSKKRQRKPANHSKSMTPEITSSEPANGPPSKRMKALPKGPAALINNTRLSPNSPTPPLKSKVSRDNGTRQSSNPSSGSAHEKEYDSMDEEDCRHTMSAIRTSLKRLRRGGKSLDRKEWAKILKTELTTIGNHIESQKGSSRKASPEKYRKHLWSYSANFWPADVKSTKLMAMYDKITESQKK

[9] = molecular target: AMP-activated protein kinase, AMPK (Homo sapiens) (UniProt P54646+O43741+P54619+Q9UGJ0+Q9Y478+Q13131+Q9UGI9); assay: AMP-dependent Kinase enzyme assay. An in vitro enzyme assay that detects ADP turnover that is directly proportional to AMPK activity. This uses naive AMPK that is activated during the assay with MK-8722; format: functional; conditions: 30 µM

Sequence of Protein translocase subunit SecA (Escherichia coli (strain K12)) (P10408 whole entry): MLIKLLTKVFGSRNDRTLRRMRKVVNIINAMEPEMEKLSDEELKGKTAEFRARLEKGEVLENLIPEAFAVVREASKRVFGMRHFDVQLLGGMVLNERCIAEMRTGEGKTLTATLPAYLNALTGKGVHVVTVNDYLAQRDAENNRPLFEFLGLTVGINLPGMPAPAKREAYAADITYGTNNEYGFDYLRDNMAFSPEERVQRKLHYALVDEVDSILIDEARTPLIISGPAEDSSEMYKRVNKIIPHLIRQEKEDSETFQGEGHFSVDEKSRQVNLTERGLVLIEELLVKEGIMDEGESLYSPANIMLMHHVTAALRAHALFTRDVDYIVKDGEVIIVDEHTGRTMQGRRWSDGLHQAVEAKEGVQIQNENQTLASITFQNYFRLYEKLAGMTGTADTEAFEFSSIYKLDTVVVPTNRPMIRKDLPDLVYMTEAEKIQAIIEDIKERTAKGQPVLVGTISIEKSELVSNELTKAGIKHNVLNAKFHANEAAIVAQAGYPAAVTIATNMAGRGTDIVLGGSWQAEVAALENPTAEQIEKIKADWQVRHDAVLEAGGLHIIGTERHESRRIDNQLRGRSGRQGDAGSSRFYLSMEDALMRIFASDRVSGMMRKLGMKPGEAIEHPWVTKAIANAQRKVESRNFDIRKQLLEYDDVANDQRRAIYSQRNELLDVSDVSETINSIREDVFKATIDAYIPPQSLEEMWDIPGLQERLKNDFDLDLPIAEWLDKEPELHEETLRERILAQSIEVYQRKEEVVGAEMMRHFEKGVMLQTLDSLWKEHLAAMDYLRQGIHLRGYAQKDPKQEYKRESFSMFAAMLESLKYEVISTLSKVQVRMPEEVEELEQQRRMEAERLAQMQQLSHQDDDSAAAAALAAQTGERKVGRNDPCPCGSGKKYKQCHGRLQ

## CN(C)CC1CN(Cc2coc(-c3cccs3)n2)CCO1 (stereo not drawn)
[1]
  Percent Effect: -1.09%
[2]
  Percent Effect: 13.3%
[3]
  Percent Effect: -3.06%
Trypanosoma cruzi
  Percent Effect: -2.41%
[4]
  Percent Effect: 2.22%
[5]
  Percent Effect: 11.8%
Homo sapiens
  Percent Effect: 15.3%
[6]
  Percent Effect: -0.526%
[7]
  Percent Effect: 5.13%
[8]
  Percent Effect: -10.9%

## COc1ccc(CN2CCC3(CC2)CCN(CC2CC2)C3=O)cc1
[1]
  Percent Effect: -3.5%
[2]
  Percent Effect: 19.5%
[3]
  Percent Effect: 0.146%
Trypanosoma cruzi
  Percent Effect: -3.56%
[4]
  Percent Effect: 4.57%
[5]
  Percent Effect: 3.18%
Homo sapiens
  Percent Effect: 4.44%
[6]
  Percent Effect: 4.83%
[7]
  Percent Effect: 2.5%
[8]
  Percent Effect: -2.76%

## Cc1cc(NC(=O)C(C)N2CCCN(c3nccs3)CC2)on1 (stereo not drawn)
[1]
  Percent Effect: -5.38%
[2]
  Percent Effect: 7.69%
[3]
  Percent Effect: 6.57%
Trypanosoma cruzi
  Percent Effect: 1.03%
[4]
  Percent Effect: 5.74%
[5]
  Percent Effect: 7.08%
Homo sapiens
  Percent Effect: 12.4%
[6]
  Percent Effect: 0.478%
[7]
  Percent Effect: 8.43%
[8]
  Percent Effect: 6.1%

## CNC(=O)c1cc(S(=O)(=O)C(C)C)cs1
[1]
  Percent Effect: 0.159%
[2]
  Percent Effect: 19.5%
[3]
  Percent Effect: 28.2%
Trypanosoma cruzi
  Percent Effect: 3.75%
[4]
  Percent Effect: 3.2%
[5]
  Percent Effect: 13.7%
Homo sapiens
  Percent Effect: -6.32%
[6]
  Percent Effect: 6.76%
[7]
  Percent Effect: 20%
[8]
  Percent Effect: -10.6%

## c1ccc(-n2ccc(CN3CCCC3Cn3cccn3)n2)cc1 (stereo not drawn)
[1]
  Percent Effect: -2.21%
[2]
  Percent Effect: -49.4%
[3]
  Percent Effect: 9.5%
Trypanosoma cruzi
  Percent Effect: -5.97%
[4]
  Percent Effect: -7.17%
[5]
  Percent Effect: 8.25%
Homo sapiens
  Percent Effect: 11.5%
[6]
  Percent Effect: 0%
[7]
  Percent Effect: -11.8%
[8]
  Percent Effect: 3.12%

## CC(C)Cc1ncc2c(n1)CN(c1cc(NCCO)nc(N)n1)C2
[9]
  Percent Effect: -165%

## Cc1ncc(-c2ccnc(N3CCN(C)CC3)n2)c(-c2cccnc2)n1
[1]
  Percent Effect: -1.44%
[2]
  Percent Effect: 8%
[3]
  Percent Effect: -2.21%
Trypanosoma cruzi
  Percent Effect: -9.24%
[4]
  Percent Effect: -39.9%
[5]
  Percent Effect: 8.57%
Homo sapiens
  Percent Effect: 8.85%
[6]
  Percent Effect: 4.74%
[7]
  Percent Effect: -2.56%
[8]
  Percent Effect: -12.5%

## CC(C)OCCCNC(=O)CN1CCN(c2nccs2)CC1
[9]
  Percent Effect: 4.26%

## Nc1nc2nc(C3CCCN(C(=O)c4cscn4)C3)ccc2s1 (stereo not drawn)
[1]
  Percent Effect: 0.0997%
[2]
  Percent Effect: 22.7%
[3]
  Percent Effect: -9.01%
Trypanosoma cruzi
  Percent Effect: 3.55%
[4]
  Percent Effect: -9.29%
[5]
  Percent Effect: 19.1%
Homo sapiens
  Percent Effect: 25.7%
[6]
  Percent Effect: 0%
[7]
  Percent Effect: 7.5%
[8]
  Percent Effect: -22.1%

## CC(C)c1cc(NC(=O)CN2CCNC(=O)C2)on1
[1]
  Percent Effect: -0.0493%
[2]
  Percent Effect: 26%
[3]
  Percent Effect: -4.98%
Trypanosoma cruzi
  Percent Effect: -0.933%
[4]
  Percent Effect: -1.43%
[5]
  Percent Effect: 11.2%
Homo sapiens
  Percent Effect: 1.34%
[6]
  Percent Effect: 7.84%
[7]
  Percent Effect: 21.2%
[8]
  Percent Effect: -9.71%

## CC(C)OCCN(C)C(C)c1cccc(S(N)(=O)=O)c1 (stereo not drawn)
[1]
  Percent Effect: -5.89%
[2]
  Percent Effect: 7.79%
[3]
  Percent Effect: -5.22%
Trypanosoma cruzi
  Percent Effect: -3.36%
[4]
  Percent Effect: 2.66%
[5]
  Percent Effect: 1.05%
Homo sapiens
  Percent Effect: 15.1%
[6]
  Percent Effect: -1.96%
[7]
  Percent Effect: -2.35%
[8]
  Percent Effect: -1.17%

## CCC(C)(CC(=O)OC)NCc1nc(C)no1 (stereo not drawn)
[9]
  Percent Effect: -1.72%

## CN(C)S(=O)(=O)N1CC[C@]2(C[C@H](Oc3ncccc3F)CO2)C1
[1]
  Percent Effect: -1.29%
[2]
  Percent Effect: 1.3%
[3]
  Percent Effect: 10.8%
Trypanosoma cruzi
  Percent Effect: 0.0974%
[4]
  Percent Effect: 0%
[5]
  Percent Effect: 1.15%
Homo sapiens
  Percent Effect: -1.45%
[6]
  Percent Effect: 4.74%
[7]
  Percent Effect: 5.13%
[8]
  Percent Effect: 14.3%
